Compound activity (PubChem BioAssay)
hcDAF12 agonist = H. contortus DAF-12 nuclear receptor activators, primary screen, cell-based, luminescence, HEK293, lit1-tk-luc reporter; HEK293 hcDAF-12 lit1-tk-luc reporter; 0% DMSO, 100% Δ7-dafachronic acid; activation, % at 6.8 µM; hit rate 1.4% among 370,000; AID 652067, 2013;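 active means activation above the mean of all tested compounds plus 3 SD, cut at about 5.5% in these data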
DAX1 inh-1 = DAX1 (NR0B1) inhibitors on StAR promoter, primary screen, cell-based, luminescence, SF-1 (NR5A1), full-length DAX-1 | hit rate 1.1% among 370,000 | inhibition, % at 6.8 µM | HEK293T StAR-luciferase reporter, SF-1/DAX-1 repression relief;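 active means inhibition above the mean over all tested compounds plus 3 SD, cut at about 3.6% in these data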;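 further: higher inhibition means more luminescence from relief of DAX-1 repression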
ssDAF-12 act = S. stercoralis DAF-12 nuclear receptor activators, primary screen, cell-based, luminescence, HEK293, GRIP1 co-expression, lit1-tk-luc; Nuclear hormone receptor DAF-12 (Strongyloides stercoralis); HEK293 ssDAF-12/GRIP1 lit1-tk-luc reporter; % of 3 µM dafachronic acid response; hit rate 1% among 370,000; activation, % at 6.8 µM;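 active means activation above the mean over all tested compounds plus 3 SD, cut at about 0.9% in these data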
DAX1 inh-2 = DAX1 (NR0B1) inhibitors, primary screen, cell-based, HEK293, Gal4-DAX1, luciferase luminescence; Nuclear receptor subfamily 0 group B member 1 (Homo sapiens), P51843; HEK293 Gal4-DAX1 luciferase reporter; inhibition, % at 6.75 µM; hit rate 0.99% among 340,000; AID 504766, 2011;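 active means inhibition above the mean over all tested compounds plus 3 SD, cut at about 4.2% in these data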;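 further: inhibition shows as a rise in luminescence from relieved DAX1 repression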
Target sequence (P51843 207-470 limits assumed): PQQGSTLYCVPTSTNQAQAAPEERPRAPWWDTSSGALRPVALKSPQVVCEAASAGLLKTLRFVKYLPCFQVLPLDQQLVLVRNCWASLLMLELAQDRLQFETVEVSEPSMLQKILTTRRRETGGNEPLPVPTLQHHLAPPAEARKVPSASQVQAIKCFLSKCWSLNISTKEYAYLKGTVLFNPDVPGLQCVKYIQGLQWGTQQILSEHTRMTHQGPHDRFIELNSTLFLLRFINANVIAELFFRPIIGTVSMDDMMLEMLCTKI
SMARCA2 act = SMARCA2 (BRM) function activators, primary screen, cell-based, luminescence, high throughput; hit rate 1% among 370,000; activation, % at 9.1 µM; MG213 cells, MMTV-luciferase reporter, dexamethasone, overnight; in the data active means activation above about 7.8%
hgDAF-12 ag = H. glycines DAF-12 receptor agonists, primary screen, cell-based, luminescence, HEK293, GAL4 fusion, UAS-luciferase | Nuclear hormone receptor DAF-12 (Heterodera glycines), GAL4 fusion | HEK293 GAL4-hgDAF12 UAS-luciferase reporter, agonist luminescence; normalized to butyrate control | activation, % at 6.8 µM | hit rate 1.8% among 370,000 | AID 687014, 2013;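 active means activation above a cutoff set at the mean of all screened compounds plus 3 SD, cut at about 10% in these data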
Numbers stand for hits; – = inactive; · = no result shown. The list is not random: actives were taken first. Their share in the collection is about 4.8%.

SMILES | hcDAF12 agonist | DAX1 inh-1 | ssDAF-12 act | DAX1 inh-2 | SMARCA2 act | hgDAF-12 ag
COCc1cn(-c2nc3ccccc3s2)nn1 | – | – | – | · | – | –
CCCC(=O)Nc1nc2ccc(C(=O)OCC)cc2s1 | – | – | – | – | – | –
COc1ccc(CCNC(=O)Cc2ccccc2)cc1OC | – | – | – | 5.6 | – | –
O=C(Nc1ccc(F)cc1F)C1(c2cccs2)CCOCC1 | – | – | – | 4.5 | – | –
Cc1nn(-c2ccccc2)c2sc(C(=O)N3CCN(S(=O)(=O)c4ccc(Br)s4)CC3)cc12 | – | – | – | · | – | –
CC(C)C[C@@H]1COc2cc(Br)ccc2S(=O)(=O)N1Cc1cn(CCC2OCCCO2)nn1 | – | – | – | · | – | –
O=C(CCc1ccccc1)N[C@H]1[C@@H](OC(=O)C2CC2)CCC[C@@]12C(=O)N(Cc1ccccc1)c1ccccc12 | – | – | – | · | – | –
COc1ccc(N2CCN(CCCNC(=O)Cc3ccc(C(F)(F)F)cc3)CC2)cc1 | – | – | – | · | – | –
O=C1Cn2c(nc3ccccc32)-c2ccccc2N1 | – | – | – | – | – | –
Cc1nc2sc(-c3ccccc3)cc2c(=O)n1-n1cccc1 | – | – | – | – | – | 11.4
CN(CC(O)COCc1cccs1)C1CCCCC1 (stereo not drawn) | – | – | – | – | – | 12
COCCCNC(=O)C[C@H]1C[C@@]2(C(=O)OC)C(=C[C@H](C(C)C)O[C@@H]2C2CC2)N(Cc2cccc3ccccc23)C1=O | – | – | – | · | – | –
COC(=O)CSc1nnc(-c2ccc(NS(=O)(=O)c3ccc(Cl)s3)cc2)o1 | – | – | – | · | – | –
O=C(COC(=O)c1cc(Cl)nc(Cl)c1)NCCc1ccc(F)cc1 | – | – | 1.6 | – | – | –
CCc1ccc(C(=O)NNC(=O)CC2OC(=O)c3ccccc32)cc1 (stereo not drawn) | – | – | 1.0 | – | – | –
CCc1ccc(NC(=S)NC(=O)c2c(-c3ccccc3Cl)noc2C)cc1 | – | – | – | – | – | –
CCOc1ccc(Nc2nc(N)c3ccccc3n2)cc1 | – | – | 1.4 | – | – | –
CNC(=O)c1cc2c(cn1)[nH]c1ccccc12 | – | 3.7 | – | – | – | –
Cc1cc(C)cc(NC(=O)N2CCc3ccccc3C2)c1 | – | – | – | – | – | –
O=C(N/N=C/C=C\c1ccccc1[N+](=O)[O-])c1ccco1 | – | – | – | – | – | –
Cc1ccccc1NC(=O)CSc1nc2ccccc2o1 | – | – | – | – | – | 11.0
CN(CCc1ccccn1)C(=O)c1cc2ccccn2n1 | – | – | – | · | – | –
C=CCN1C(=O)c2ccc(C(=O)N3CCN(S(=O)(=O)c4ccc(C(C)C)cc4)CC3)cc2C1=O | – | – | – | 4.4 | – | –
Fc1ccc(-c2nc3ccc(Br)cn3c2Cc2cccc(F)c2)cc1 | – | – | – | · | – | –
Cc1ccc2sc(-c3ccc(NC(=O)c4cc(-n5cnnc5)ccc4Cl)cc3)nc2c1 | – | – | – | – | – | 11.3
CCN(CC)C(=O)CC[C@H]1CC[C@]2(CCCN(C(=O)C(C)(C)C)C2)O1 | – | – | – | · | – | –
CCOCCCNC(=O)c1ccc2c(c1)N=C(CC)c1cc(Br)ccc1S2 | – | 4.2 | – | – | – | –
